Source: PubChem BioAssay (NCI)
Compounds without any hit were thinned out: in the full panel of roughly 83,000, 20% have a hit.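 Results are percent growth after 48 hours of single-concentration exposure. 100 means growth as in untreated cells, lower positive values show inhibition; negative values down to -100 show cell death.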 Active and inactive are the calls of the source. The calls were made as follows: active = growth percent below 10; inactive = the rest.

Assays:
Test in all cases: NCI-60 one-dose screen, 48 h (100 = growth as untreated, 0 = no growth, -100 = all killed)
Details in all cases: 10 µM
[1] = test system: SR leukemia
[2] = test system: RPMI-8226 leukemia
[3] = test system: OVCAR-8 ovarian
[4] = test system: OVCAR-5 ovarian
[5] = test system: OVCAR-4 ovarian
[6] = test system: SK-OV-3 ovarian
[7] = test system: IGROV1 ovarian
[8] = test system: OVCAR-3 ovarian
[9] = test system: HS 578T breast
[10] = test system: NCI/ADR-RES ovarian
[11] = test system: T-47D breast
[12] = test system: BT-549 breast
[13] = test system: MDA-MB-435 melanoma
[14] = test system: SW-620 colon
[15] = test system: MCF7 breast
[16] = test system: HCT-116 colon
[17] = test system: HCC-2998 colon

Measured: growth

C#CCNCCCN1C(=O)c2ccc3c4c(ccc(c24)C1=O)C(=O)N(CCCNCC#C)C3=O
inactive: [2] 12.5%
active: [1] -21.1% | [3] -31.1% | [4] -73.6% | [5] -97.8% | [6] -42.7% | [7] -75.1% | [8] -27.6% | [9] -22.9% | [10] -32% | [11] -52.1% | [12] -93.8% | [13] -66.9% | [14] -59.8% | [15] -72.7% | [16] -25% | [17] -90%

CCN(CC)CCn1c(=N)n(CC(O)c2ccc(Cl)c(Cl)c2)c2ccccc21 (centres undefined)
active: [13] 1.39%
inactive: [1] 26.4% | [2] 68.1% | [3] 92.6% | [4] 102% | [5] 69% | [6] 92.3% | [7] 90.1% | [8] 96.7% | [9] 80.5% | [10] 88.6% | [11] 66.5% | [12] 76.7% | [14] 93.5% | [15] 90% | [16] 77.7% | [17] 74.5%

O=C1/C(=C/c2ccc(O)cc2)Cc2ccc(Cl)cc21
inactive: [1] 117% | [2] 120% | [3] 86.3% | [4] 111% | [5] 85.5% | [6] 111% | [7] 18.8% | [8] 93% | [9] 95.4% | [10] 94.2% | [11] 80.4% | [12] 59% | [13] 78% | [14] 98.7% | [15] 58.8% | [16] 88.4% | [17] 115%

CC1(C)Cc2c(cn(Cc3ccccc3)c2-c2ccccc2)-c2oncc21
inactive: [1] 86.8% | [2] 74.8% | [3] 101% | [4] 111% | [5] 98.5% | [6] 96.4% | [7] 121% | [8] 110% | [9] 103% | [10] 92.5% | [11] 75.7% | [12] 108% | [13] 92.8% | [14] 95.7% | [15] 105% | [16] 88.2% | [17] 104%

Cc1[nH]nc2c(=S)[nH]c(=O)[nH]c12
inactive: [1] 113% | [2] 101% | [3] 99.1% | [4] 99.4% | [5] 99.6% | [6] 109% | [7] 111% | [8] 110% | [9] 105% | [10] 100% | [11] 104% | [12] 98.1% | [13] 102% | [14] 103% | [15] 94% | [16] 105% | [17] 106%

COC(=O)c1c(C)nc(Nc2nc3ccccc3s2)nc1-c1ccc(Cl)cc1Cl
inactive: [1] 99.4% | [2] 96.2% | [3] 103% | [4] 113% | [5] 91.6% | [6] 102% | [7] 124% | [8] 92.2% | [9] 108% | [10] 104% | [11] 105% | [12] 101% | [13] 111% | [14] 104% | [15] 78.5% | [16] 98.4% | [17] 108%

O=C(c1ccc(Cl)cc1)c1no[n+]([O-])c1C(=O)c1ccc(Cl)cc1
inactive: [2] 35.5% | [3] 30.1% | [4] 105% | [5] 92.5% | [6] 105% | [8] 43.2% | [9] 109% | [10] 82.7% | [11] 89.6% | [12] 98.7% | [13] 89.8% | [14] 44.2% | [15] 92.1% | [16] 49% | [17] 113%
active: [1] -18.5% | [7] -35.8%

[O-]c1c[n+](-c2ccc(Cl)cc2)no1
inactive: [1] 97.9% | [2] 101% | [3] 106% | [4] 96.7% | [5] 82.1% | [6] 105% | [7] 80.7% | [8] 104% | [9] 101% | [10] 103% | [11] 83.5% | [12] 107% | [13] 100% | [14] 97.5% | [15] 84.9% | [16] 102% | [17] 101%

CNC(=O)c1cc(Oc2ccc(NC(=O)Nc3ccc(Cl)c(OC(C)C)c3)c(F)c2)ccn1
active: [11] 9.9%
inactive: [1] 40.8% | [2] 26.8% | [3] 53.9% | [4] 85.3% | [5] 24.1% | [6] 82.8% | [7] 60.8% | [8] 58.3% | [9] 64.6% | [10] 56% | [12] 75.1% | [13] 43.2% | [14] 68.2% | [15] 31% | [16] 30.4% | [17] 66.7%

CC(C)OCc1cc(CN2CCN(c3cccc(Cl)c3)CC2)c(O)c2ncccc12
active: [1] -30.6% | [2] -25% | [3] -15.2% | [7] 8.86% | [8] 2.88% | [9] -0.795% | [10] -27.3% | [11] 3.25% | [12] -46% | [13] -28.5% | [14] -3.23% | [15] 4.89% | [16] -55.5% | [17] -21.6%
inactive: [4] 38.3% | [5] 15.7% | [6] 13.7%

COc1cc(/C=C/C(=O)c2cc(-c3ccc(C(F)(F)F)cc3)ccc2O)cc(OC)c1OC
inactive: [1] 23.4% | [3] 64.1% | [4] 99.6% | [5] 64.6% | [6] 81.5% | [7] 75.3% | [8] 74.1% | [9] 59.4% | [10] 65.9% | [11] 35.7% | [12] 73.2% | [13] 48.4% | [14] 54.9% | [15] 43.8% | [16] 46.6% | [17] 94.6%
active: [2] -9.06%

Brc1ccc(-c2cn3ccnc3c(-c3ccc(Br)cc3)n2)cc1
active: [13] 3.08%
inactive: [1] 13.4% | [2] 58.3% | [3] 51.6% | [4] 82.4% | [5] 62.2% | [6] 55.2% | [7] 55.8% | [8] 31.9% | [9] 61.1% | [10] 19.7% | [11] 37.2% | [12] 17.6% | [14] 25.4% | [15] 22% | [16] 30% | [17] 60.2%

CCCCCC(=O)N1c2ccccc2NC2=C(C(=O)CC(c3ccc(OC)c(OC)c3)C2)C1c1ccc(C(F)(F)F)cc1 (centres undefined)
inactive: [1] 51.8% | [2] 21.6% | [3] 47.1% | [4] 103% | [5] 41.8% | [6] 83.6% | [7] 63% | [8] 33.1% | [9] 78.7% | [10] 58.7% | [11] 36.9% | [12] 75.9% | [13] 62.4% | [14] 68.8% | [15] 50.2% | [16] 39.3% | [17] 81.2%

COc1ccc(/C=C2\SC(=S)N(CCCN3CCOCC3)C2=O)c(OC)c1
inactive: [1] 72.5% | [2] 78.4% | [3] 96.1% | [4] 104% | [5] 91.1% | [6] 105% | [7] 115% | [8] 103% | [9] 99.1% | [10] 92.6% | [11] 71.2% | [12] 96.1% | [13] 101% | [14] 105% | [15] 76% | [16] 92.2% | [17] 109%

COc1ccc(-c2nc(-c3nc4ccc(OC)cc4[nH]3)c3ccccn23)cc1
inactive: [1] 32.4% | [3] 30.8% | [4] 89.7% | [5] 50.5% | [6] 92.3% | [7] 57.2% | [8] 81.8% | [9] 80% | [10] 50.9% | [11] 36.7% | [12] 77.6% | [13] 81.5% | [14] 93.3% | [15] 69.4% | [16] 66.4% | [17] 86.4%
active: [2] 3.21%

CN(C1c2ccccc2Oc2ccccc21)S(=O)(=O)c1cc(Cl)ccc1Cl
active: [13] 4.17%
inactive: [1] 12.8% | [2] 67.3% | [3] 65.8% | [4] 84.4% | [5] 69.2% | [6] 54.5% | [7] 53.8% | [8] 19.4% | [9] 76.2% | [10] 51.9% | [11] 39.3% | [12] 71.9% | [14] 30.3% | [15] 21.4% | [16] 31.3% | [17] 84.3%

COc1ccc(Cn2cc3c(c2-c2ccccc2)CC(C)(C)c2cnoc2-3)cc1
active: [8] 6.6% | [9] 9.84% | [13] -16.6%
inactive: [1] 24.5% | [2] 32.2% | [3] 50.4% | [4] 78% | [5] 60.4% | [6] 20% | [7] 44.6% | [10] 18.7% | [11] 30.7% | [12] 46.2% | [14] 13.6% | [15] 17.1% | [16] 22.9% | [17] 77.4%
